Measurements: PubChem BioAssay (NCI)
About 83,000 compounds went through this panel and 20% of them were active in at least one assay; those are over-represented in the sample as a whole.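 A percent growth of 40 corresponds to 60% growth inhibition; 0 means no net growth; -100 means all cells died. Active threshold: below 10.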 Unmarked numbers belong to inactive results. Calls of active or inactive are those of the source.

These compounds were tested on RPMI-8226 leukemia (assay: NCI-60 one-dose screen, 48 h (100 = growth as untreated, 0 = no growth, -100 = all killed)). Details: 10 µM unless noted.

Compound | growth
CC1(C)CC(=O)C2=C(C1)Oc1nc(N)c(C#N)c(N)c1C2c1ccc(F)cc1 (configuration not stated) | 163%
O=C1c2cc([N+](=O)[O-])ccc2-c2cc(Cl)c(NC(=O)C(F)(F)F)cc21 | 102%
COc1ccc(CNCCCN2C(=O)c3ccc4c5c(ccc(c35)C2=O)C(=O)N(CCCNCc2ccc(OC)c(OC)c2OC)C4=O)c(OC)c1OC | -42.3% (active)
O=C(Nc1ccccc1)Nc1ccc(Nc2ncnc3sc4c(c23)CCCC4)cc1 | 99.3%
O=S(=O)(Cc1cccc2c(CS(=O)(=O)c3ccc(Cl)cc3)cccc12)c1ccc(Cl)cc1 | 96.3%
COc1cc(CNC(=O)CCCC/C=C/C(C)C)ccc1OCc1nnc(Nc2ccccc2F)o1 | 64.9%
Nc1nc2c(c3ncncc13)C(c1cccc(C(F)(F)F)c1)Cc1ncncc1-2 (configuration not stated) | 26.8%
Cn1cnc2nc[nH]c2c1=S | 101%
O=C(O)c1ccc(-c2nn(-c3ccc(C(=O)O)cc3)cc2CNc2ccc(Br)cc2)cc1 | 108%
O=C(N/N=C/c1coc2ccccc2c1=O)c1cc2oc(-c3ccccc3)cc2[nH]1 | 67%
CCC(C)C1NC(=O)C(CC(C)C)NC(=O)C(C)NC(=O)C(C(C)C)NC(=O)C(CCCCN)NC(=O)C(CC(C)C)NC(=O)C(C(C)C)NC(=O)[C@H](C)NC(=O)C(C(C)CC)NC(=O)C(CCCN=C(N)N)NC(=O)C(CCCCN)NC(=O)C(CCCN=C(N)N)NC(=O)C(CCCCN)NC(=O)C([C@H](C)CC)NC(=O)C(CCCCN)NC1=O (some centres not stated) | -35.5% (active)
C=CCN(C)C | 117%
CCC(CCCN1C(=O)c2ccccc2C1=O)Nc1cc(OC)cc2cccnc12 (configuration not stated) | 102%
O=c1c(N=Nc2nccs2)c(-c2ccccc2)[nH]n1-c1nc(-c2ccccc2)cs1 | 16.1%
Cc1ccc(C(=O)Nc2ccc(CN3CCN(C)CC3)c(C(F)(F)F)c2)cc1C#Cc1cncc2ncccc12 | -53.5% (active)
CCOC(=O)C1C(=O)C(=O)N(C(C)C)C1C(=O)OCC (configuration not stated) | 106%
COc1ccc2c(c1)/C(=C1/S/C(=N/c3nnc(C)s3)NC1=O)C(=O)N2Cc1ccc(Br)cc1 | 26.6%
CCOP1(=O)CC(C)=C(Cl)C(P(=O)(O)O)C1 (configuration not stated) | 81.9%
O=C(O)CC1Cc2ccccc2C1C(=O)O (configuration not stated) | 110%
CCc1ccc(C(=Nc2ccc(N(C)C(=O)CN3CCN(C)CC3)cc2)c2c(O)[nH]c3ccc(C(=O)OC)cc23)cc1 | -46.9% (active)
N#CCCCCCCCCCCC#N | 94.9%
O=C1CSC(c2ccccc2Cl)N1c1nnc(-c2ccncc2)o1 (configuration not stated) | 86%
